1 sequence from PMC7862700, “An all-to-all approach to the identification of sequence-specific readers for epigenetic DNA modifications on cytosine” can be followed below.

Holding throughout (experiment): DAPPL (digital affinity profiling via proximity ligation, sequencing); 10 mM Tris-HCl pH 7.5, 50 mM NaCl, 1 mM DTT, 4% glycerol, room temperature, 30 min; GST-TFs on glutathione beads, 16-mer random dsDNA library, 0.1% formaldehyde crosslink after washing; high values mean tight binding
Holding throughout (settings): protein: recombinant; tags: N-terminal GST; dsDNA, one strand shown

One experiment concerns the target T1, ETV2 (Homo sapiens, UniProt O00321 1-342).
T1 sequence: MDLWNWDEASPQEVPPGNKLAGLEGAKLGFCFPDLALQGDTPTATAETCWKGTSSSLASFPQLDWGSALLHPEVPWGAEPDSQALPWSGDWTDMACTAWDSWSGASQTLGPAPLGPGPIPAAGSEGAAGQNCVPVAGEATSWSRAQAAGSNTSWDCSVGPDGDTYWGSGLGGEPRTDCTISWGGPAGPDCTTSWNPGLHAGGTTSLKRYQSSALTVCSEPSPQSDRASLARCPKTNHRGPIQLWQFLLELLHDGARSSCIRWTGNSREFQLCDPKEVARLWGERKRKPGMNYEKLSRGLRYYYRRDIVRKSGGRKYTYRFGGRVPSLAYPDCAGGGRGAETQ
The method in brief:
(§1)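 GST fusions of human transcription factors were expressed in yeast and captured with glutathione beads. Once given DNA barcodes and pooled alongside a tag-only sample, they were incubated for 30 min at room temperature with 200 nmole of a random double-stranded 16-mer DNA library in Tris/NaCl/DTT/glycerol buffer, then washed, crosslinked (0.1% formaldehyde), proximity-ligated, PCR-amplified and sequenced on an Illumina NextSeq500. The binding signal of each hexamer is its read frequency for a factor divided by its frequency for the tag-only sample.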

Another experiment concerns the target T2, ELF3 (Homo sapiens, UniProt P78545 1-371).
T2 sequence: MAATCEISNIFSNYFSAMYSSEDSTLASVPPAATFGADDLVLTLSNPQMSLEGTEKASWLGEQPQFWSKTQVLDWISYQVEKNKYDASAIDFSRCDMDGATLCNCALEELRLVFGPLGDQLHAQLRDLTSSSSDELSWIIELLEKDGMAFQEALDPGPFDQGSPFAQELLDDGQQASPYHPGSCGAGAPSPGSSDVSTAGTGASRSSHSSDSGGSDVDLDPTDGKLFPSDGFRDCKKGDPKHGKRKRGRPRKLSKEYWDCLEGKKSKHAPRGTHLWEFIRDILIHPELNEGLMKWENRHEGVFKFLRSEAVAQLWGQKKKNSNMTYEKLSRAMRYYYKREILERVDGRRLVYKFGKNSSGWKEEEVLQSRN
The method, boiled down:
as §1

The next experiment has as its target ETV1 (Homo sapiens, UniProt P50549 1-477). The method, boiled down:
as §1

The next experiment deals with T3, ERF (Homo sapiens, UniProt P50548 1-548).
T3 sequence: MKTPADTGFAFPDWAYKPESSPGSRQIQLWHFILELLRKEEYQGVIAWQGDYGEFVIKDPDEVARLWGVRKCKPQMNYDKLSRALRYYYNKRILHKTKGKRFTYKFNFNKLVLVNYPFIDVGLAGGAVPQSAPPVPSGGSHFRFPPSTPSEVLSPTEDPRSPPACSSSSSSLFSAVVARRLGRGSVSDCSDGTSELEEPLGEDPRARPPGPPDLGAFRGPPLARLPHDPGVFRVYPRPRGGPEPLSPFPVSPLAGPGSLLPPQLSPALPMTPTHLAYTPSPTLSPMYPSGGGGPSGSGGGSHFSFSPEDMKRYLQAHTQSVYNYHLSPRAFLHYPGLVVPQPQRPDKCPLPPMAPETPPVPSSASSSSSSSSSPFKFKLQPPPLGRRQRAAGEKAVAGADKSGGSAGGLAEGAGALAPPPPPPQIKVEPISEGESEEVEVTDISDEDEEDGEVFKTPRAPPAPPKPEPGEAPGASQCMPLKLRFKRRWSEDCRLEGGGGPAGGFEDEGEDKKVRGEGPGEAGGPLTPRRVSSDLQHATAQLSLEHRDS
The method, boiled down: as §1

The target of another experiment is T4, ETV3L (Homo sapiens, UniProt Q6ZN32 1-361).
T4 sequence: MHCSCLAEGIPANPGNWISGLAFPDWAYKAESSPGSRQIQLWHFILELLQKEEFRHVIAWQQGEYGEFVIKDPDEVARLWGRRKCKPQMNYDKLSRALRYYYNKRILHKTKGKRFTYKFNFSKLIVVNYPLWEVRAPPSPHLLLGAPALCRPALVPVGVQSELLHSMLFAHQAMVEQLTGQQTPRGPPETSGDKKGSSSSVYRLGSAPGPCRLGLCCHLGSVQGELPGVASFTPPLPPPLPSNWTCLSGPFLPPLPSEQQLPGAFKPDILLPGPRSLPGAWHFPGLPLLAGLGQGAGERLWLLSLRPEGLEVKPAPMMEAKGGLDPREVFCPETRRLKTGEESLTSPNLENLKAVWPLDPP
The method, boiled down: as §1

The target in a further experiment is T5, ETS2 (Homo sapiens, UniProt P15036 1-469).
T5 sequence: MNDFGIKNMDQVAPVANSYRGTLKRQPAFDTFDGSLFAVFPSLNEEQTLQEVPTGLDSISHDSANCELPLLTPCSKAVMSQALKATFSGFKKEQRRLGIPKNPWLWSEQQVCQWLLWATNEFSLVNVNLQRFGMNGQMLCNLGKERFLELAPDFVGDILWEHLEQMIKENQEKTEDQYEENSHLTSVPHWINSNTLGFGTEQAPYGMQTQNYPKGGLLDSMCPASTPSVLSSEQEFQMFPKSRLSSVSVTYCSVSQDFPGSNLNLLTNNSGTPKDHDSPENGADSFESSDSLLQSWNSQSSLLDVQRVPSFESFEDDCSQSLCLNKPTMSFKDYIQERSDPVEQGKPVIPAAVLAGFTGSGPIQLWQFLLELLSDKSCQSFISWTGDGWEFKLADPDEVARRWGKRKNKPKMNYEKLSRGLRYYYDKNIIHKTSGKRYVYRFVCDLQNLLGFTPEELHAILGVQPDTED
The method in brief:
as §1

The target of the next experiment is T6, SPDEF (Homo sapiens, UniProt O95238 1-335).
T6 sequence: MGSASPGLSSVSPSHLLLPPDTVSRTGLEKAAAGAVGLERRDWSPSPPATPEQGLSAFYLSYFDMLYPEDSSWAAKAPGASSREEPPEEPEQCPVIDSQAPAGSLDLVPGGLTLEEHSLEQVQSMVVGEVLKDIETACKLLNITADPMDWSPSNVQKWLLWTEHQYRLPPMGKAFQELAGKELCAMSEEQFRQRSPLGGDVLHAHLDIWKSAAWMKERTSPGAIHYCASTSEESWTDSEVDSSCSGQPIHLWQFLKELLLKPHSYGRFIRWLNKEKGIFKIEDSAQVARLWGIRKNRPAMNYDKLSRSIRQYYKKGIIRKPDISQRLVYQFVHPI
The method, boiled down: as §1

The target in a further experiment is T7, ETV7 (Homo sapiens, UniProt Q9Y603 1-341).
T7 sequence: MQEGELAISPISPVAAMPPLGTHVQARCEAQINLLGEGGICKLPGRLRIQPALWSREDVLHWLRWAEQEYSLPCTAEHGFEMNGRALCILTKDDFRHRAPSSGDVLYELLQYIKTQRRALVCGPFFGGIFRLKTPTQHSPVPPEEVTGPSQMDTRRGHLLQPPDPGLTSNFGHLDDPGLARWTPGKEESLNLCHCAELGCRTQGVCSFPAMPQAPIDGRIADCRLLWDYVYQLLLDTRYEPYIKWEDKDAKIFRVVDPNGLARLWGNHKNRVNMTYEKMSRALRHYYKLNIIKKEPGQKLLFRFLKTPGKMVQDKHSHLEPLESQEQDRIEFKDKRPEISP
The method, boiled down:
as §1

Another experiment concerns the target T8, ETV3 (Homo sapiens, UniProt P41162-2 1-143).
T8 sequence: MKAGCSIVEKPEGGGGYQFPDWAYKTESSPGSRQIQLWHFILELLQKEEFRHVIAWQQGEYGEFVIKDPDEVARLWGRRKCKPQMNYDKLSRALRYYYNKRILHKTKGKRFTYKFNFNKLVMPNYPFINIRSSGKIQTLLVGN
The method, boiled down:
as §1

The target of a further experiment is ETV6 (Homo sapiens, UniProt P41212 1-452). The method in brief:
as §1

ETV1, sequence (P50549 whole entry): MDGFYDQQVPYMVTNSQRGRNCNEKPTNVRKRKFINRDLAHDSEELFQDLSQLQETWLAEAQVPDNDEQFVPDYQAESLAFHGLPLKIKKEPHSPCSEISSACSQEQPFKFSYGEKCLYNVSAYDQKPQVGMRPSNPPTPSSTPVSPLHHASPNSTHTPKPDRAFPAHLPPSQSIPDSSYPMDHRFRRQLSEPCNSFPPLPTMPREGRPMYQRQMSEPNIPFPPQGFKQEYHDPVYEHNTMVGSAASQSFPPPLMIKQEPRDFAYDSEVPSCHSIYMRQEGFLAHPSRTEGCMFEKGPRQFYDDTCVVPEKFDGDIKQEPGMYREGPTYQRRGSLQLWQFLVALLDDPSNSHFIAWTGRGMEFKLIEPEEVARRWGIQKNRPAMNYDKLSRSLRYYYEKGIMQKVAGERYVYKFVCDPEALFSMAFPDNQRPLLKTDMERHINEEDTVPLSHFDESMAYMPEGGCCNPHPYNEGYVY
ETV6, sequence (P41212 whole entry): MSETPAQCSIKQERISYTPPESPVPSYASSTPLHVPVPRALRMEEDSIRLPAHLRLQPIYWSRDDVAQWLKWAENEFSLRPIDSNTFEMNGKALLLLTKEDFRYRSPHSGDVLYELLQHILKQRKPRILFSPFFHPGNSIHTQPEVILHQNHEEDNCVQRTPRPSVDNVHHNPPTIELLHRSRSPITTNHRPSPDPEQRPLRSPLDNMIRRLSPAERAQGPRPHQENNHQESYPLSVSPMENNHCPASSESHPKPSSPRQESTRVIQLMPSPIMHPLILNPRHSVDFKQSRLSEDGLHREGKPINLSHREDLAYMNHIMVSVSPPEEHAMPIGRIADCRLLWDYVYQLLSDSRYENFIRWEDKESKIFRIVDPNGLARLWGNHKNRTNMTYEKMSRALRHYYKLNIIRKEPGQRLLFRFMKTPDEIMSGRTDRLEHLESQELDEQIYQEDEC

CCAACC: the binding signal is 1.08 fold enrichment (6-mer frequency, TF over GST control) in the experiment with ETV2; 1.08 fold enrichment (6-mer frequency, TF over GST control) in the experiment with ELF3; 1.04 fold enrichment (6-mer frequency, TF over GST control) with ETV1; 1.14 fold enrichment (6-mer frequency, TF over GST control) in the experiment with ERF; 1.09 fold enrichment (6-mer frequency, TF over GST control) with ETV3L; 1.18 fold enrichment (6-mer frequency, TF over GST control) with ETS2. The binding signal was 1.11 fold enrichment (6-mer frequency, TF over GST control) with SPDEF; 1.07 fold enrichment (6-mer frequency, TF over GST control) with ETV7; 1.11 fold enrichment (6-mer frequency, TF over GST control) with ETV3; 1.08 fold enrichment (6-mer frequency, TF over GST control) with ETV6.
